Measured values taken from PubChem BioAssay (NCATS).
Records with an inconclusive call do not appear. Entries that show only a call come without a potency. Activity calls are given as the source filed them. The call rests on the fitted dose curve; in most records, active means well fitted cell-killing curve with a large enough effect; inconclusive means small, poorly fitted or top-dose-only effect; inactive means no such curve, though single readings can be large or run the other way.
Potency means the concentration at half of the fitted maximal effect.

Assay: qHTS of pediatric cancer cell lines to identify multiple opportunities for drug repurposing: Primary screen for SJ-GBM2 cells (AID 1347091)
Details: SJ-GBM2 viability, CellTiter-Glo luminescence, 48 h; series mostly up to 46 µM
Procedure, shortened: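 Eight- or eleven-point concentration series, 48 h treatment at 37 degrees C in growth media; readout CellTiter-Glo luminescence. Potency and efficacy were taken from the concentration-response curves.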
For CCn1cc(C(=O)O)c(=O)c2cnc(N3CCCC3)nc21, the activity change, negative = cytotoxic was -2.71% [at 9.22 µM] (inactive).
With O=C(Nc1ccc(Oc2ccc(Cl)cc2)c(Cl)c1)c1cc(I)cc(I)c1O the Potency was 15 µM (active).
In the case of COC(=O)[C@@H]1CC2=CC(=O)CC[C@]2(C)[C@@]23O[C@@H]2C[C@@]2(C)[C@@H](CC[C@@]24CCC(=O)O4)[C@H]13, the Potency was “inactive”.
In the case of CO/N=C1\CN(c2nc3c(cc2F)c(=O)c(C(=O)O)cn3C2CC2)CC1CN (stereo unspecified), the Potency was “inactive”.
For CCC(=O)c1c(O)cc(O)cc1O, the Potency was “inactive”.
With CC[C@@H](CO)NCCN[C@@H](CC)CO the Potency was “inactive”.
For N[C@H](Cc1c[nH]c2ccccc12)C(=O)O, the Potency was “inactive”.
In the case of CC(=O)OCC(=O)[C@@]12N=C(C)O[C@@H]1C[C@H]1[C@@H]3CCC4=CC(=O)C=C[C@]4(C)[C@H]3[C@@H](O)C[C@@]12C, the Potency was “inactive”.
In the case of Cc1c(F)c(N2CCNC(C)C2)cc2c1c(=O)c(C(=O)O)cn2C1CC1 (stereo unspecified), the Potency was “inactive”.
In the case of CC[N+](CC)(CCNC(=O)C(=O)NCC[N+](CC)(CC)Cc1ccccc1Cl)Cc1ccccc1Cl, the Potency was “inactive”.
In the case of CCN1CCC[C@H]1CNC(=O)c1c(OC)ccc(Br)c1OC, the Potency was “inactive”.
For CCCC(=O)O[C@]1(C(=O)CO)CC[C@H]2[C@@H]3CCC4=CC(=O)CC[C@]4(C)[C@H]3[C@@H](O)C[C@@]21C, the Potency was “inactive”.
With CC(C)(C)CC(C)(C)c1ccc(O)c(Cc2ccc(Cl)cc2Cl)c1 the Potency was 21.1 µM (active).
For Cc1cc(O)c(C(C)C)cc1Cl, the Potency was “inactive”.
In the case of CCN1CCN(c2cc3c(cc2F)c(=O)c(C(=O)O)cn3C2CC2)CC1, the Potency was “inactive”.
In the case of NCCCC[C@H](N[C@@H](CCc1ccccc1)C(=O)O)C(=O)N1CCC[C@H]1C(=O)O, the Potency was “inactive”.
With C=C1C[C@H]2[C@@H]3C=C(C)C4=CC(=O)CC[C@]4(C)[C@H]3CC[C@]2(C)[C@@]1(OC(C)=O)C(C)=O the Potency was “inactive”.
With CCOC(=O)n1ccn(C)c1=S the Potency was “inactive”.
In the case of CC(O)(P(=O)(O)O)P(=O)(O)O, the Potency was “inactive”.
In the case of NC(=O)C(=O)N/N=C/c1ccc([N+](=O)[O-])o1, the Potency was “inactive”.
With Cc1c(C)n(CCN(C)C)c2ccc(C(=O)OCCN(C)C)cc12 the Potency was “inactive”.
For C=CCc1ccc(O)c(OC)c1, the Potency was “inactive”.
For NCCc1ccn[nH]1, the Potency was “inactive”.
In the case of CC(C)NC[C@@H](O)COc1cccc2ccccc12, the Potency was “inactive”.
With CC(=O)OCC(=O)[C@@]12OC(C)(C)O[C@@H]1C[C@H]1[C@@H]3C[C@H](F)C4=CC(=O)C=C[C@]4(C)[C@@]3(F)[C@@H](O)C[C@@]12C the Potency was “inactive”.
For Nc1ccn([C@@H]2O[C@H](CO)[C@@H](O)C2(F)F)c(=O)n1, the Potency was 0.473 µM (active).
For Cc1c(C(C)C)c(=O)n(-c2ccccc2)n1C, the Potency was “inactive”.
With Cc1cccn2c(=O)c(-c3nnn[nH]3)cnc12 the Potency was “inactive”.
In the case of CCOC(=O)OC(C)OC1=C(C(=O)Nc2ccccn2)N(C)S(=O)(=O)c2ccccc21 (stereo unspecified), the Potency was “inactive”.
With Cc1cccc(C)c1NC(=O)CN1CCN(CCCC(c2ccc(F)cc2)c2ccc(F)cc2)CC1 the Potency was 21.1 µM (active).
With NC(=O)CC[C@@H]1NC(=O)[C@H](Cc2ccccc2)NC(=O)[C@H](Cc2ccc(O)cc2)NC(=O)CCSSC[C@@H](C(=O)N2CCC[C@H]2C(=O)N[C@@H](CCCN=C(N)N)C(=O)NCC(N)=O)NC(=O)[C@H](CC(N)=O)NC1=O the Potency was “inactive”.
With O=c1[nH]c(=O)n([C@H]2C[C@H](O)[C@@H](CO)O2)cc1C(F)(F)F the Potency was “inactive”.
For CCOC(=O)/C=C(C)/C=C/C=C(C)/C=C/c1c(C)cc(OC)c(C)c1C, the Potency was “inactive”.
With NC(CO)(CO)CO the Potency was “inactive”.
In the case of c1ccc(CNCCNCc2ccccc2)cc1, the Potency was “inactive”.
For CC(C)(Oc1ccc(Cl)cc1)C(=O)O, the Potency was “inactive”.
